Compounds with a hit are over-represented: about 11% of the library has one in this group of screens.
Pf growth 48h: Primary qHTS for delayed death inhibitors of the malarial parasite plastid, 48 hour incubation; P. falciparum luciferase growth in erythrocytes, 48 h; Potency, µM (doses to about 28.7 µM), for inactives: at the highest dose activity change, negative = inhibition, usual class: inhibitors; AID 504832, 2011; 5.9% of 310,000 active; further: on the % scale 0 is the no-effect control and ±100 the full control effect
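Read-out is firefly luciferase luminescence from an integrated reporter in P. falciparum, so falling signal marks reduced parasite growth. Infected erythrocytes were at 2% hematocrit and 0.1% parasitemia (final) in Albumax-supplemented RPMI 1640.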
AMA1 RON2 block: qHTS for Inhibitors of AMA1-RON; Towards Development of Antimalarial Drug Lead: Primary Screen; Potency, µM (series often up to 58.2 µM), for inactives: at the top dose activity change, negative = inhibition, hits mostly inhibitors; Plasmodium falciparum AMA1 (3D7) - RON2 peptide interaction; 0.2% of 360,000 active; AlphaScreen AMA1-biotinylated RON2 peptide binding;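 further: 0% = vehicle wells and -100% = peptide control; nearly all actives have a fitted effect of over 45% in size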
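AMA1 (3D7) with his tag at 25 nM final met compounds first, then biotinylated RON2 peptide at 25 nM; detection used donor plus acceptor beads, 10 µg/mL apiece, read by AlphaScreen after 30 min at room temperature.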
NS1 inh: qHTS Assay for Inhibitors of Influenza NS1 Protein Function | Potency, µM (series often up to 46.1 µM), inactives show at the highest dose activity, positive = more growth | 0.4% of 270,000 active | AID 2326, 2010; calls by dose curve; further: actives are rising curves; nearly all actives have a fitted effect of over 50% in size
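A cell-based growth assay was used: compounds that relieve NS1-induced slow growth of budding yeast raise OD600. Assay medium was yeast nitrogen base with ammonium sulphate and -URA supplement, pH 6.0, with 2% galactose.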
Pf growth 96h: Primary qHTS for delayed death inhibitors of the malarial parasite plastid, 96 hour incubation; P. falciparum luciferase reporter growth, 96 h; Potency, µM (top dose mostly 28.7 µM), for inactives: at the highest dose activity change, negative = inhibition, most hits filed as inhibitors; 6.9% of 320,000 active; AID 504834, 2011; further: on the % scale 0 is the no-effect control and ±100 the full control effect
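Readout is luminescence from an integrated firefly luciferase in P. falciparum. Red cells, 2% hematocrit and 0.05% parasitemia final, were cultured with compound through two parasite generations (96 hours) at 37 C, 5% CO2.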
Sm TGR block: qHTS Assay for the Inhibitors of Schistosoma Mansoni Peroxiredoxins; Schistosoma mansoni thioredoxin glutathione reductase (TGR), Q962Y6; purified TGR, DTNB reduction, TNB absorbance 405 nm; Potency, µM (doses to about 114 µM), inactives show at the top dose activity change, negative = inhibition, usual class: inhibitors; 3% of 360,000 active; further: on the % scale 0 is the no-effect control and ±100 the full control effect; nearly all actives have a fitted effect of over 60% in size
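First, TGR (20 nM dispensed) and NADPH were mixed with compound. Second, a 15 min room-temperature incubation followed. Third, further NADPH and then DTNB were added to start the reaction. Finally, TNB absorbance was monitored kinetically.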
* marks the source's active call; other numbers are inactive results; u = inconclusive; x = no result shown; [ ] = dose if it differs, or a comment. Unless noted, the call rests on the fitted dose curve; in most records, active means well fitted curve in the direction sought with a large enough effect; inconclusive means small, poorly fitted or top-dose-only effect, or another doubt; inactive means no such curve, though single readings can be large; an effect the other way counts as inactive or inconclusive. Potency means the concentration at half of the fitted maximal effect.

SMILES	Pf growth 48h	AMA1 RON2 block	NS1 inh	Pf growth 96h	Sm TGR block
Cc1cc(C(=O)Nc2cc(C)n(Cc3ccc(Cl)cc3)n2)no1	0.928µM*	-2.3%	-8.6%	u	-0.5%
COc1cc(C2=Nc3ccc(Br)cc3C(c3ccccc3)N2CC(=O)NN)cc(OC)c1OC (stereo unspecified)	8.28µM*	49.2%	18.1%	u	-0.6%
COc1cc2c(-c3ccc4cc[nH]c4c3)c(-c3ccsc3)oc(=O)c2cc1OC	u	-7.5%	x	2.33µM*	-4.1%
CCOC(=O)N/N=C\c1ccc(OC/C=C/c2ccccc2)c(OC)c1	1.85µM*	36.5%	-21.1%	50.3%	2.7%
CCOC(=O)N1CCN(C(=O)C(C)N(c2ccc(Oc3ccccc3)cc2)S(C)(=O)=O)CC1 (stereo unspecified)	11.7µM*	-4.7%	-27.0%	u	0.4%
O=C1CCCC(O)=C1Sc1cc(Cl)c(Cl)cc1Cl	x	12.8%	x	x	x
O=C(COC(=O)c1cccc(-n2cnnn2)c1)c1ccc(F)c(F)c1	x	-3.3%	x	x	x
COc1ccc(CNCC(O)(c2ccccc2)c2ccc(F)cc2)cc1OC (stereo unspecified)	7.38µM*	0.2%	-0.5%	8.28µM*	-2.0%
CCn1nc(-c2cccs2)nc2c(=O)n(C)c(=O)nc1-2	-9.8%	0.0%	-204.4%	x	u
COc1ccc(CNC(=O)c2onc(C)c2Cl)cc1	-2.6%	0.0%	-7.3%	13.1µM*	-6.8%
COc1ccc(-n2nc(C(=O)NCC(=O)NCCC3=CCCCC3)c3ccccc3c2=O)c(OC)c1	u	0.4%	5.4%	17.0%	-1.3%
CSc1ccc(C2C(C#N)=C(N)N(c3ccccc3)C3=C2C(=O)CCC3)cc1 (stereo unspecified)	13.1µM*	13.1%	-22.0%	0.0%	0.0%
O=C1NN(c2ccc(F)cc2)C(=O)/C1=C\C=C\c1ccco1	-1.3%	-8.4%[11.6 µM]	22.1%	1.65µM*	u
O=C1CC(c2ccccc2)Oc2cc(O)cc(O)c21 (stereo unspecified)	-3.8%	0.0%	-50.6%	u	-7.3%
